Screening results as filed in PubChem.
Anthrax LF inh2 – anthrax lethal factor protease inhibition; P15917; multiplex microsphere protease cleavage assay, LF; inhibition, % at 10 µM; hit rate 0.12% among 360,000; AID 588501
Target sequence (P15917 whole entry, looked up): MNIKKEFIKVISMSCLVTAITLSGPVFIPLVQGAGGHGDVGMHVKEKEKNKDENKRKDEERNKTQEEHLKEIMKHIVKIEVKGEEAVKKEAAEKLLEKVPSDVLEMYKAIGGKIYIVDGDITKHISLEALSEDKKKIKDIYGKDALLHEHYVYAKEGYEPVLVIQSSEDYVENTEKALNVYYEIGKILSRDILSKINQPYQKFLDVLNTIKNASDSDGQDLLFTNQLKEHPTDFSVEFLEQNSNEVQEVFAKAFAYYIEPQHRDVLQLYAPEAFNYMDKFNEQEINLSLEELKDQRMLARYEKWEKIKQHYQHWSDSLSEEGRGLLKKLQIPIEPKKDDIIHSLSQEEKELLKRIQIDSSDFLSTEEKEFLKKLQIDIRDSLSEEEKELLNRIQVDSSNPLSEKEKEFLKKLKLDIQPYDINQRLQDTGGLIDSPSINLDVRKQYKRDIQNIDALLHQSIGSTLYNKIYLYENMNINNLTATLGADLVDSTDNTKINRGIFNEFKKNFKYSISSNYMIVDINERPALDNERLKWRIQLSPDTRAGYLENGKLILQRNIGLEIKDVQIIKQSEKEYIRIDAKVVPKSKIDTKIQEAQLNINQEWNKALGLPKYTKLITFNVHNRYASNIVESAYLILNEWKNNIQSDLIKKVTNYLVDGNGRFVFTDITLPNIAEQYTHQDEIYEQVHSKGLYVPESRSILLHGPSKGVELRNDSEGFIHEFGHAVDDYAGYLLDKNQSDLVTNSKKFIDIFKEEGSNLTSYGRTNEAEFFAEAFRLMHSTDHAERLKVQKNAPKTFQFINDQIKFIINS
BoNT F protease – BoNT F light chain protease inhibition. Multiplex microsphere protease cleavage assay, flow cytometry. inhibition, % at 10 µM. hit rate 0.22% among 360,000; in the data active means inhibition above about 35%, passing the limit was not always enough; inconclusive means no clear call, values can overlap the other calls
MazF activator – activators of E. coli MazEF toxin-antitoxin RNase. P0AE70. FAM/BHQ RNA-DNA oligo cleavage fluorescence, 5 h. activation, % at 20 µM. hit rate 0.32% among 350,000; in the data active means activation above about 50%
Autofluor counter – counter-screen for toxin protease inhibitors: compound fluorescence; compound autofluorescence counterscreen, microsphere flow cytometry; hits give high values; hit rate 3.1% among 360,000; fluorescence intensity (concentration not given with the values); in the data active means fluorescence intensity above about 16000; inconclusive means no clear call, values can overlap the other calls
BoNT A protease – BoNT A light chain protease inhibition; multiplex microsphere protease substrate cleavage, flow cytometry; inhibition, % at 10 µM; hit rate 0.17% among 360,000
A number is an active result; - = inactive; ? = inconclusive; . = no result shown. An excerpt weighted towards active compounds, which were near 3.6% of everything screened. Unless noted, no stated cut-off is given here; in the data, active means inhibition above about 30%; inconclusive means no clear call, values can overlap the other calls; inactive means below that.

SMILES | Anthrax LF inh2 | BoNT F protease | MazF activator | Autofluor counter | BoNT A protease
Cc1cccnc1C(NC(=O)C1CCN(CCCc2ccccc2)CC1)c1ccc(F)cc1 (centres undefined) | - | - | . | - | -
Cc1cc(NC(=O)CN(C)CC(=O)Nc2ccc(F)c(F)c2F)no1 | . | . | - | . | .
O=C1CN(C(=O)CSc2nncn2-c2ccccc2)c2ccccc2N1 | - | - | - | 21221 | -
CCCn1c(=O)c(C(=O)Nc2ccccc2C)c(O)c2ccccc21 | - | ? | - | - | -
CC(C)COC(=O)c1cc(-c2ccc(/C=N/n3cnnc3)o2)ccc1Cl | - | - | - | 22229 | -
Cc1csc(NC(=O)CSc2nnc(CCNC(=O)c3ccc(Cl)c(Cl)c3)n2C)n1 | - | - | - | - | -
Cc1ccccc1NC(=O)CSCc1cc(=O)n2ccsc2n1 | - | - | - | - | -
Cc1c(Cl)cccc1NC(=O)Cn1cccc1 | - | - | - | 23242 | -
CC(C)CCNC(=O)C(=O)NCCC1=CCCCC1 | - | - | - | - | -
S=C(NN=C(c1ccccc1)c1ccccn1)N(Cc1ccccn1)Cc1ccccn1 | 43.0 | 42.5 | - | - | 51.4
CCOC(=O)N1CCC(N2CCN(S(=O)(=O)c3ccc(Cl)cc3)CC2)CC1 | - | - | - | 19293 | ?
O=C(OC1CSc2nc3ccccc3n2C1)c1ccco1 (centres undefined) | - | - | - | 21891 | -
CCc1cc(C(=O)N2CCN(c3ncccn3)CC2)sc1C | - | - | - | ? | -
Nc1nnc(SCc2ccc(F)cc2)s1 | - | - | - | 23088 | ?
COc1ccc(-c2cn3c(C)c(C(=O)N4CCCc5ccccc54)sc3n2)cc1 | - | - | - | - | -
O=S1(=O)CC(NCc2ccccc2)C(Nc2ccccc2)C1 (centres undefined) | - | - | - | - | ?
CSc1ccccc1NC(=O)c1ccccc1N(Cc1ccccc1)S(C)(=O)=O | - | - | - | 19711 | -
Cc1cc(Br)ccc1NC(=O)CN(C)C(=O)C1CCN(c2ncnc3sc(C)c(C)c23)CC1 | - | - | - | - | -
COc1ccc(C2C3=C(CCCC3=O)Nc3c(-c4ccccc4)c(C)nn32)cc1 (centres undefined) | - | - | - | 22999 | -
COC(=O)/C=C1\C(=O)N(c2nc3ccccc3s2)C(=S)N1c1ccc(F)cc1 | - | - | 57.7 | - | -
O=S(Cc1ccc(Cl)cc1)CC(O)(c1ccccc1)c1ccccc1 (centres undefined) | - | - | - | - | -
O=C(O)c1ccccc1C(=O)Nc1ccccn1 | - | - | - | 23171 | -
Cc1cc(C)n2nc(SCCC(=O)NCCc3ccccc3)nc2n1 | - | - | - | 18555 | -
COCc1cc(=O)[nH]c(SCC(=O)Nc2ccccc2)n1 | - | - | - | 22752 | ?
COc1cccc(OCc2nnc(SCC(=O)NCc3ccco3)n2CCc2ccccc2)c1 | - | - | - | 20143 | -
SMILES | Anthrax LF inh2 | BoNT F protease | MazF activator | Autofluor counter | BoNT A protease
Cn1c(SCc2ccc(Br)cc2)nnc1-c1ccncc1 | - | - | - | - | -
COc1cc(NC(=O)C2CC(=O)NC3=C2C(=O)CCC3)c(OC)cc1Cl (centres undefined) | - | - | - | 23479 | -
C/C(Cc1ccccc1)=N\NC(=O)CNC(=O)c1ccc(Cl)cc1Cl | ? | 36.4 | - | - | -
O=C1CCCC2=C1C1(CCCC1)N=C(Nc1nc3cc(-c4ccccc4)ccc3o1)N2 | - | - | . | - | -
COc1cccc(N2CCN(c3c4c(nc5ncnn35)CCC4)CC2)c1 | - | - | - | 22408 | -
C=CCn1c(SCC(=O)NCc2ccco2)nc2ccccc2c1=O | - | - | - | - | -
c1ccc(CSc2nncn2-c2ccccn2)cc1 | - | - | - | 22351 | -
COc1ccc(NC(=O)c2ccc(C(=O)c3cc(OC)ccc3OC)cc2)cc1 | - | - | - | 20895 | -
COCCNC(=O)Cn1cc(C(=S)N2CCOCC2)c2ccccc21 | - | - | - | - | -
Nc1nc(-c2ccccc2)nn1C(=O)Cc1ccccc1 | - | - | - | - | -
CC(C)OCCCNC(=O)c1ccncc1 | - | - | - | 18964 | -
CCC1CCCCN1CCCNC(=O)c1cc2c(=O)oc3ccc(C)cc3c2s1 (centres undefined) | - | - | - | - | -
O=C(CSc1nc2scc(-c3ccco3)c2c(=O)n1-c1ccccc1)N1CCOCC1 | - | - | - | 21589 | -
O=c1cc(-c2ccccc2)oc2ccc(Cl)cc12 | - | - | - | - | -
Clc1ccccc1-c1nc(-c2ccccc2)n[nH]1 | - | - | - | 24108 | -
CCOC(=O)c1c(C)n(Cc2ccco2)c2ccc(OC)cc12 | - | - | - | - | -
CCOC(=O)c1cc(CC)sc1NC(=O)C1CC(=O)NN1Cc1ccccc1 (centres undefined) | - | - | - | - | -
CCOC(=O)C1=C(CC)Nc2ccccc2N=C1NC(=O)c1ccc(OC)c(S(=O)(=O)N2CCOCC2)c1 | - | - | - | - | -
NC(=O)CSc1nc2scc(-c3ccco3)c2c(=O)n1-c1ccccc1 | - | - | - | - | -
CCOC(=O)c1cnc(Nc2nc3ccccc3o2)nc1CSc1nnc(C)s1 | - | - | - | - | -
COC(=O)c1cnn(C(=O)c2ccccc2Br)c1N | - | - | - | 22952 | -
CN(C)c1cc2c(cc1NC(=O)c1ccccc1Cl)n(C)c(=O)n2C | - | - | - | - | -
COc1ccc(N=Cc2c(O)n(-c3cccc(C)n3)c(=O)c3ccccc23)c(OC)c1 | 62.9 | ? | 277.5 | - | -
CCC(C)NCCCCOc1ccc(C)cc1[N+](=O)[O-] (centres undefined) | - | - | - | 20177 | -
COc1cccc(C2C(C#N)=C(N)Oc3c2oc(CO)cc3=O)c1OC (centres undefined) | - | - | - | 22208 | -
SMILES | Anthrax LF inh2 | BoNT F protease | MazF activator | Autofluor counter | BoNT A protease
CC(NC(=O)CSC(=S)N(C)C)C12CC3CC(CC(C3)C1)C2 (centres undefined) | - | - | - | - | -
Nc1nonc1-c1noc(COc2ccccc2Cl)n1 | - | - | - | - | -
CC(NC(=O)c1ccc(C(C)(C)C)cc1)C(=O)O (centres undefined) | - | - | - | 21690 | -
CC(=O)Nc1ccc(S(=O)(=O)N(CC(=O)O)Cc2ccccc2)cc1 | - | - | - | - | -
COc1cc(C(=O)Nc2cc(-c3ccccc3)[nH]n2)cc(OC)c1OC | - | - | - | 20197 | ?
COC(=O)COc1ccc(C(C2C(=O)CC(C)(C)CC2=O)C2C(=O)CC(C)(C)CC2=O)cc1 | - | - | - | - | -
CC1=NN(C(=O)Cn2ccc([N+](=O)[O-])n2)C(O)(C(F)(F)F)C1 (centres undefined) | - | - | - | - | -
Cc1ccc(S(=O)(=O)Nc2cc(C(=O)O)ccc2N2CCCCC2)cc1 | - | - | - | 23478 | -
CC(=O)CSc1ncnc2scc(-c3ccc(F)cc3)c12 | - | - | - | - | -
c1ccc2c(NCCc3c[nH]c4ccccc34)c3ccccc3nc2c1 | - | - | - | - | -
